# Laboratory results as given in PubChem BioAssay (NCI).
# About 83,000 compounds went through this panel and 20% of them were active in at least one assay; those are over-represented in the sample as a whole.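 Note: values are percent growth. 100 is the growth of untreated cells, values between 100 and 0 indicate rising inhibition; between -100 and 0 indicates cell death.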 A number with no mark means an inactive call. Active and inactive are the calls of the source. Rule for the calls: active = growth percent below 10; inactive = the rest.
# Experiments:
# Assay in all cases: NCI-60 one-dose screen, 48 h (100 = growth as untreated, 0 = no growth, -100 = all killed)
# Conditions in all cases: 10 µM unless noted
# T-47D breast = test system: T-47D breast
# BT-549 breast = test system: BT-549 breast
# MDA-MB-435 melanoma = test system: MDA-MB-435 melanoma
# SW-620 colon = test system: SW-620 colon
# MCF7 breast = test system: MCF7 breast
# HCT-116 colon = test system: HCT-116 colon
# HCC-2998 colon = test system: HCC-2998 colon
# KM12 colon = test system: KM12 colon
Structure (SMILES),growth (T-47D breast),growth (BT-549 breast),growth (MDA-MB-435 melanoma),growth (SW-620 colon),growth (MCF7 breast),growth (HCT-116 colon),growth (HCC-2998 colon),growth (KM12 colon)
O=C(Nc1ccc(N=Cc2c(O)[nH]c3ccccc23)cc1)Nc1ccc(S(=O)(=O)Nc2ncccn2)cc1,92.2%,103%,101%,103%,85%,92.7%,109%,50.9%
CN1CCN(c2ccc(C(=O)/C=C/c3cc(F)cc(C(F)(F)F)c3)cc2)CC1,51.9%,71.2%,24%,20%,8.55% (active),22.8%,86.6%,35.5%
CC(C)(C)Nc1nc2c(OCCc3ccccc3)cccn2c1-c1cccc(Oc2ccccc2)c1,8.72% (active),-11% (active),19.9%,23.5%,4.96% (active),4.13% (active),21.3%,14%
Clc1cccc(/C=N/Nc2nc(N/N=C/c3cccc(Cl)c3)nc(N3CCOCC3)n2)c1,68.5%,92.7%,49.3%,18.1%,43%,22.8%,59%,30.2%
CNC(=O)c1cc(N2CCc3cc(NC(=O)Nc4ccc(N5CCN(C)CC5)c(C(F)(F)F)c4)ccc32)ccn1,81.4%,84.9%,82.3%,3.68% (active),-2.1% (active),-47.2% (active),84.9%,29.5%
COc1ccc(-c2cnc(NC(=O)CCCCCCNC(=O)C(O)(O)C(F)(F)F)s2)cc1,0.87% (active),-11.9% (active),5.55% (active),0.251% (active),7.73% (active),-9.91% (active),-46.5% (active),-47.8% (active)
COc1cccc2c1C=CC1(O2)Oc2cccc(OC)c2C=C1C (stereo not given),45.7%,25.1%,-10.1% (active),30%,13.1%,14%,15.8%,20.5%
Cc1ccc2c(n1)C(=O)C(Cl)=C(Nc1cccc(C(=O)OC(C)(C)C)c1)C2=O,59.1%,102%,97.9%,64.3%,53.3%,14%,113%,99.2%
CCOP(=O)(OCC)OC[C@]12CCC(C)(C)CC1C1=CC[C@@H]3[C@@]4(C)CCCNC(C)(C)[C@@H]4CC[C@@]3(C)[C@]1(C)CC2 (stereo not given in full),79.2%,104%,90.6%,66.3%,35.1%,20.4%,26.6%,88.7%
CC(Nc1ncnc2ccc(-c3cnc(N)nc3)cc12)c1ccccc1 (stereo not given),12.2%,19.9%,50.4%,67.4%,18.5%,33%,43%,54.7%
Cc1ccc(-c2nc(SCC(=O)c3ccccc3)nc(Nc3ccc(S(N)(=O)=O)cc3)c2C#N)cc1,83.9%,73.8%,47%,83.8%,65.1%,35.9%,106%,72.8%
NS(=O)(=O)c1ccc(Nc2nc(Nc3ccccc3)nc(N3N=C(c4ccc(Cl)cc4)CC3c3ccc(Cl)cc3)n2)cc1 (stereo not given),51.3%,73.2%,39.1%,54.4%,12.8%,14.1%,13.1%,5.08% (active)
C=CCSC1=NC2C(N(CC)C(=O)N2CC)N1/N=C/C=C/c1ccccc1OC (stereo not given),68.9%,79.8%,2.79% (active),69.7%,42.5%,73.7%,97.8%,57.8%
COc1ccc(CC(C)=C(c2ccc(OCCN3CCCC3)cc2)c2ccc(OCCN3CCCC3)cc2)cc1,-49.9% (active),-69.5% (active),-76.4% (active),-53% (active),-80% (active),-17.6% (active),-80.3% (active),-95.3% (active)
COc1ccc(/C=N\NC(=O)c2cnn(CC(O)c3ccccc3)c2N)cc1OCc1ccc(Cl)cc1 (stereo not given),56.9%,109%,78.7%,64.5%,60.8%,49.4%,108%,75%
Nc1ccc(Nc2ncnc3sc4c(c23)CCN(Cc2ccccc2)C4)cc1,102%,101%,102%,99.7%,84.5%,96.9%,105%,104%
CCCCCCOC(=O)c1cc(-c2ccc(F)cc2)nc2ccccc12,88.8%,103%,99.9%,93.5%,91.5%,93.3%,106%,96.1%
C=C1CCc2nc(SCC(=O)O)ccc2N1,98.5%,114%,101%,106%,99.5%,98%,103%,102%
Cc1ccccc1NC(=O)Nc1nc2ccc([N+](=O)[O-])cc2s1,-10.8% (active),-2.98% (active),5.39% (active),11.6%,4.12% (active),2.44% (active),24.6%,4.18% (active)
COc1ccccc1N1CCN(C2=C(Cl)C(=O)c3ncccc3C2=O)CC1,19.3%,119%,57.7%,43.8%,36.9%,27.1%,108%,90.7%
Cc1ccc(CSC2=C(Cl)CN(c3ccc(Cl)cc3)C2=O)cc1,96.5%,110%,103%,108%,79.1%,98.5%,105%,106%
O=C(CSc1nc2ccccc2c(=O)n1-c1ccccc1)N/N=C/c1ccc(Oc2ccc(Br)cc2)cc1,82.4%,73.1%,80.8%,29.6%,68.9%,7.81% (active),87.1%,76.3%
N#Cc1c(-c2cccs2)cc(-c2cnccn2)nc1SCC(=O)N/N=C/c1cccs1,50.1%,42.5%,51%,43.2%,32.1%,0.402% (active),43.1%,47.6%
Fc1cc(F)cc(NNC(=S)c2ccccc2)c1,-2.7% (active),17.8%,64%,58%,37.5%,20.9%,87%,49.1%
Cn1cc(-c2cc3ncnc(Nc4ccc(CC(=O)Nc5nc(C(C)(C)C)cs5)cc4)c3s2)cn1,3.67% (active),61.3%,54.6%,53.8%,41.8%,39%,74.6%,13.2%
FC(F)(F)c1cc(Br)cc(-c2cc(-c3ccc4c(c3)OCCO4)[nH]n2)c1,66.4%,-3.55% (active),-12.3% (active),25.3%,11.4%,5.67% (active),29.1%,12.3%
C=C(C)[C@@H]1CC[C@]2(C(=O)NC3CCCCC3)CC[C@]3(C)[C@H](CC[C@@H]4[C@@]5(C)CC[C@H](N)C(C)(C)[C@@H]5CC[C@]43C)[C@@H]12,80.6%,106%,98%,75.4%,24.5%,7.83% (active),92.1%,95.8%
COc1cc(C(C)=C(c2ccc(OCCN(C)C)cc2)c2ccc(OCCN(C)C)cc2)ccc1F,93.4%,107%,108%,104%,93.8%,107%,100%,109%
CN1CCN(Cc2ccc(NC(=O)c3cncc(C#Cc4cnc5ccc(OCC6COC6)nn45)c3)cc2C(F)(F)F)CC1,-1.42% (active),-71.5% (active),-92.3% (active),-29.8% (active),-70.8% (active),-78.6% (active),-77.4% (active),-73.6% (active)
Cc1ccccc1Nc1nc(SC(C)C)nc(-c2ccccc2)c1C#N,88.1%,97.1%,44.9%,43.1%,51.6%,2.97% (active),86.4%,94.2%
